TDP1 cell noCPT: qHTS for Inhibitors of human tyrosyl-DNA phosphodiesterase 1 (TDP1): qHTS in cells in absence of CPT; DT40 Tdp1-/- hTDP1 cells, no CPT, ATP luminescence, 48 h; AID 686978, 2013; Potency, µM (highest dose often 46.2 µM), without a hit: at the top dose activity change, negative = growth inhibition, hits mostly inhibitors; hit rate 15% among 420,000; note: potency is the fitted concentration of half-maximal effect; nearly all actives have a fitted effect of over 55% in size
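DT40 Tdp1-/-;hTDP1 cells, no CPT (DMSO vehicle only), 400 cells/well; compounds pin-transferred; ≥48 hr, 37 °C; CellTiter-Glo 30 min RT dark, luminescence read.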
DT40 TDP1 CPT: qHTS for Inhibitors of human tyrosyl-DNA phosphodiesterase 1 (TDP1): qHTS in cells in presence of CPT; chicken DT40 Tdp1-/-;hTDP1 cells + 20 nM CPT, ATP luminescence, 48 h; Potency, µM (highest dose often 46.2 µM), for the others: at the highest dose activity change, negative = growth inhibition, usual class: inhibitors; hit rate 12% among 420,000; AID 686979, 2013; note: potency is the fitted concentration of half-maximal effect; nearly all actives have a fitted effect of over 55% in size
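Chicken DT40 Tdp1-/- cells complemented with human TDP1, 400 cells/well, exposed to compounds plus 20 nM camptothecin for at least 48 h at 37 C; viability read as ATP content by CellTiter-Glo luminescence.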
HT1080-NT tox: qHTS for induction of synthetic lethality in tumor cells producing 2HG: qHTS for the HT-1080-NT fibrosarcoma cell line; HT-1080-NT fibrosarcoma viability, CellTiter-Glo ATP luminescence, 48 h; Potency, µM (titrated, usually from 46.1 µM), for inactives: at the top dose activity, negative = less viability, actives largely listed as cytotoxic; hit rate 1.6% among 360,000;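 note: NT is the 2HG producing partner of a matched IDH1 knockdown line; potency is the fitted concentration of half-maximal effect; 0% = DMSO-treated cells and -100% = media-only wells without cells; nearly all actives have a fitted effect of over 55% in size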
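Viability of the 2HG-overproducing fibrosarcoma line after 48 hours of compound exposure at 37 degrees C was determined by luminescence with CellTiter-Glo, and concentration-effect curves were then fitted and categorized.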
IL-1B inflam inh: qHTS for Inhibitors of Inflammasome Signaling: IL-1-beta AlphaLISA Primary Screen; AID 743279, 2014; activity change, % at 57.5 µM; THP-1 LPS/ATP IL-1B secretion, AlphaLISA, 16 h; active compounds read low; hit rate 4.7% among 360,000; in the data active = activity change below about -50%; inconclusive = mostly about -30% to -49%
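Secreted IL-1B measured by AlphaLISA bead assay after 16 h compound exposure of THP-1 cells; compounds (final up to 57.5 uM) added 1 h before LPS (250 ng/mL) and ATP (1.25 mM) stimulation; lower signal means less secretion.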
HT1080 IDH1KD tx: qHTS for induction of synthetic lethality in tumor cells producing 2HG: qHTS for the HT-1080-IDH1KD cell line | HT-1080 IDH1 knockdown viability, ATP luminescence, 48 h | Potency, µM (titrated, usually from 46.1 µM), for inactives: at the top dose activity, negative = toxicity, actives largely listed as cytotoxic | hit rate 2% among 360,000 | AID 686971, 2013;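 note: potency is the fitted concentration of half-maximal effect; 0% = DMSO wells and -100% = cell-free medium wells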
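Luminescent ATP read-out (CellTiter-Glo, 10 min at room temperature) after 48 h compound exposure at 37 °C gave viability of IDH1-knockdown HT-1080 cells. Activity was normalised to DMSO and cell-free wells, then fitted as concentration-response curves.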
ELG1 DNA repair: qHTS screen for small molecules that inhibit ELG1-dependent DNA repair in human embryonic kidney (HEK293T) cells expressing luciferase-tagged ELG1; hit rate 2.3% among 330,000; Potency, µM (highest dose often 46.1 µM), without a hit: top-dose activity change, negative = inhibition, usual class: inhibitors; AID 504467, 2011; HEK293T ELG1-luciferase reporter, luminescence, 16 h; DNA damage induced by 5-fluorouridine; note: potency is the fitted concentration of half-maximal effect; nearly all actives have a fitted effect of over 55% in size
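5-Fluorouridine DNA damage + compound/DMSO, 2,000 cells/well, 16 h, 37 °C/5% CO2. ONE-Glo, 30 min RT, luminescence. Readout = decrease in reporter signal.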
* hit, by the source's call; ? = inconclusive; . = no result shown; [ ] = dose if it differs, or a comment. A selection: hits, their analogues and other compounds. The true share with any hit is near 19%. Unless noted, calls come from the whole dose curve; as a rule, active = well fitted curve in the direction sought with a large enough effect; inconclusive = small, poorly fitted or top-dose-only effect, or another doubt; inactive = no such curve, though single readings can be large; an effect the other way counts as inactive or inconclusive. Unless noted, % is set by controls: 0 for no effect and ±100 for the full control effect.

SMILES	TDP1 cell noCPT	DT40 TDP1 CPT	HT1080-NT tox	IL-1B inflam inh	HT1080 IDH1KD tx	ELG1 DNA repair
Cc1cc(=O)[nH]c2c1cnn2C(C)c1ccccc1 (stereo not given)	-17.5%	-14.1%	4.2%	-3.6	0.0%	8.4%
COc1ccc(C(=O)N2CCCc3ccccc32)cc1	-28.1%	-24.3%	3.3%	5.6	-8.5%	11.7%
COc1ccc(Oc2nc3c(c(=O)n(Cc4ccc(Br)cc4)c(=O)n3C)n2C)cc1	?	-3.5%	.	.	.	.
COc1ccc(Br)cc1CNC(=O)c1cc2c(=O)n(C)c3ccccc3c2s1	-22.0%	8.0%	.	.	.	.
Clc1ccc(CNc2cc(-c3ccccc3)nc3nncn23)cc1	13µM*	16.4µM*	.	.	.	.
Cc1nn2c(=O)cc(COC(=O)c3cccc(NC(=O)COc4ccccc4C)c3)nc2s1	20.6µM*	18.4µM*	.	.	.	.
Nc1c(N(Cc2ccccc2)C(=O)COc2cccc(Cl)c2)c(=O)[nH]c(=O)n1Cc1ccccc1	?	20.6µM*	10.9%	-21.5	8.2%	-4.1%
CCCn1nc(NC(=O)c2ccccn2)c2cc3cc(C)ccc3nc21	?	?	11.9%	-62.7*	2.7%	?
CC(O)(c1ccc(Cl)cc1)C(c1ccccc1)c1ccccn1 (stereo not given)	-0.9%	-9.8%	3.9%	-2.0	5.7%	.
CC(C)C[C@H]1CN([C@@H](Cc2ccccc2)CN2CCC[C@@H]2CN2C(=O)C(=O)NC[C@@H]2Cc2ccc(O)cc2)C(=O)C(=O)N1CC1CCCCC1	?	-22.9%	4.4%	-23.1	9.4%	.
COc1ccccc1-c1nc(-c2ccccn2)no1	13µM*	13µM*	20.6µM*	6.6	23.1µM*	?
C=CCC(NCc1ccccc1)c1ccc(C)o1 (stereo not given)	?	?	0.4%	-1.3	12.3%	.
O=[N+]([O-])c1ccc(N/N=C/c2ccccc2O)cc1	8.2µM*	13µM*	-9.3%	-17.5	?	?
CCOc1ccc(NC(=O)C(=O)NCCc2csc(-c3ccc(C(F)(F)F)cc3)n2)cc1	1.1%	3.1%	.	.	.	.
O=c1ccn(C2CCCO2)c(=O)[nH]1 (stereo not given)	14.6µM*	-28.8%	11.7%	-0.6	9.8%	.
CN(C)CCCNC(=S)N1CCC(C(=O)c2ccc(Cl)cc2)CC1	16.4µM*	23.1µM*	-5.8%	10.0	-4.5%	.
COc1ccc(C(c2nnnn2C2CCCCC2)N2CCN(c3ccc(OC)cc3)CC2)cc1 (stereo not given)	16.4µM*	23.1µM*	-2.8%	-9.0	-12.2%	-3.7%
COc1ccc(NC(=S)N2CCCN(Cc3cc(C)ccc3C)C2)cc1	?	?	-2.5%	?	-0.5%	-8.4%
Cc1ccc(C=Nc2ccccc2C(=O)Nc2ccccc2)cc1	11.6µM*	?	10.0%	21.9	23.7%	?
O=[N+]([O-])c1ccc(N2CCN(Cc3ccncc3)CC2)cc1	18.4µM*	?	-10.6%	10.6	-9.1%	?
CCCc1[nH]n(-c2ccc([N+](=O)[O-])cc2)c(=O)c1C=NCCc1c[nH]c2ccccc12	?	?	?	7.7	?	?
O=C1C(c2ccccc2)C2C=CC(C2)N1O (stereo not given)	-29.3%	-16.3%	-5.1%	6.3	-2.8%	.
COc1cccc(Cl)c1NC(=O)N1CCN(c2cc(C)nc3ccccc23)CC1	?	16.4µM*	-27.4%	-71.2*	?	-27.6%
N#Cc1c2n(c3c(=O)n(Cc4ccccc4Cl)cnc13)CCCCC2	?	18.4µM*	-4.9%	-20.6	-19.0%	?
CCN(CC)c1ncnc2c1ncn2[C@H]1CN(Cc2ccc(-c3ccccc3)cc2)C[C@@H](CO)O1	16.4µM*	?	?	-53.7*	?	.
SMILES	TDP1 cell noCPT	DT40 TDP1 CPT	HT1080-NT tox	IL-1B inflam inh	HT1080 IDH1KD tx	ELG1 DNA repair
COCCCNC(=O)C1CCN(c2ncnc3c2nc2n3CCCCC2)CC1	-1.4%	14.6%	.	.	.	.
Cc1ccc(NC(=O)NC2CCCCC2)c(C)c1	1.16µM*	1.03µM*	9.5%	-0.3	11.4%	21.7%
COc1ccc(NC(=O)CSc2nc3nc(C)cc(C)c3c(=O)[nH]2)cc1OC	-7.8%	-20.2%	-16.3%	20.9	-11.0%	24.7%
Nc1c(Cl)ncnc1NCCc1ccc(O)cc1	5.8µM*	13µM*	?	6.6	?	10.3µM*
COc1ncc2nc(CCc3ccccc3)c(=O)n(Cc3cccs3)c2n1	20.6µM*	?	.	.	.	.
CCCc1nn2c(=O)cc(COC(=O)c3ccccc3NC(=O)c3ccc(Cl)cc3)nc2s1	?	-23.3%	.	.	.	.
Cc1ccc(-c2nnc(N3CCCCC3)c3ccccc23)cc1	23.1µM*	?	-1.1%	-55.7*	-8.6%	-29.6%
O=C(CCCN1C(=O)C2CC=CCC2C1=O)Nc1ccccc1F (stereo not given)	5.3%	10.2%	-0.3%	-1.3	2.2%	16.9%
Cc1cccc(OCCC(=O)Nc2ccc(C)c(S(=O)(=O)N3CCCCC3)c2)c1	20.6µM*	?	-20.6%	-71.9*	-19.4%	-21.3%
COc1cccc2c1C(=O)c1c(O)c3c(c(O)c1C2=O)CC(O)(C(=O)CO)CC3OC1CC(N(C)C)C(O)C(C)O1 (stereo not given)	0.146µM*	0.0146µM*	?	-100.1*	0.411µM*	.
Cc1cccc(C)c1N1CCN(C(c2cc3ccccc3o2)c2nnnn2C(C)(C)C)CC1 (stereo not given)	?	14.6µM*	3.9%	9.4	?	.
O=C(NCc1ccccc1)c1ccc(CN2CCC(Cc3ccccc3)CC2)cc1	?	?	?	-29.3	?	-6.9%
CCn1nc([N+](=O)[O-])c(C(C#N)c2nc3ccccc3n2C)c(Cl)c1=O (stereo not given)	?	?	?	-94.1*	?	-0.1%
CC(=O)c1c(C(C)=O)c(C)n(-c2nc(-c3ccccc3)c(C)s2)c1C	13µM*	?	3.9%	-10.5	-8.0%	-19.3%
Cc1c(C(=O)N2CCN(c3ncccn3)CC2)oc2ccc(F)cc12	?	?	-0.9%	-1.0	-14.9%	?
CN(C(=O)c1ccc(NC(=O)Cc2cccc(NC(=O)C3CCCN(C(=O)C4CCC4)C3)c2)cc1)C1CC1 (stereo not given)	?	-17.7%	-2.5%	-1.6	-6.2%	.
COC(=O)c1c(NC(=O)c2nc(SCc3ccc(C)cc3)ncc2Cl)sc2c1CCCC2	-9.3%	-8.4%	.	.	.	.

Source: PubChem
